Source: PubChem BioAssay (Tox21)
Inconclusive results are not listed. The source made the active and inactive calls. Unless noted, the call rests on the fitted dose curve; in most records, active means well fitted curve in the direction sought with a large enough effect in the repeat runs; inconclusive means weak or mixed curves; inactive means no such curve, though single readings can be large; an effect the other way counts as inactive or inconclusive.

How the values were obtained:
[1] = qHTS assay to test for compound auto fluorescence at 535 nm (green) in HEK293 cells (AID 720680)
[2] = qHTS assay to test for compound auto fluorescence at 460 nm (blue) in HEK293 cell free culture (AID 720681)
Outline: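 Blue fluorescence (Ex 405/Em 460 nm, triamterene-equivalent) was read immediately after pin transfer of compound or DMSO into medium (DMEM, 10% FBS) without cells.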

[3] = qHTS assay to test for compound auto fluorescence at 590 nm (red) in HEK293 cell free culture (AID 720683)
Outline: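 Red-channel autofluorescence of compounds in culture medium (DMEM, 10% FBS), no cells, measured at 540/590 nm. Rose Bengal sodium is the reference fluorophore for equivalence.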

[4] = qHTS assay to test for compound auto fluorescence at 590 nm (red) in HepG2 cell free culture (AID 720684)
Outline: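 No cells present: MEM + 10% FBS only. Compound pinned in, red label read (540/590 nm). Activity = fluorescence equivalent to Rose Bengal sodium.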

[5] = qHTS assay to test for compound auto fluorescence at 460 nm (blue) in HepG2 cell free culture (AID 720685)
Outline: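 Cell-free plates of MEM plus 10% FBS received 23 nL compound or DMSO vehicle; blue-channel (405/460 nm) intensity scored against triamterene as reference fluorophore.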

[6] = qHTS assay to test for compound auto fluorescence at 535 nm (green) in HepG2 cell free culture (AID 720686)
[7] = molecular target: Glucocorticoid receptor (Homo sapiens) (UniProt P04150); assay: qHTS assay to identify small molecule agonists of the glucocorticoid receptor (GR) signaling pathway (AID 720691; active means well fitted activation curve with a large enough effect in the signal ratio in the repeat runs, not every such curve was filed as active; the % refers to the signal ratio)
Glucocorticoid receptor (Homo sapiens), sequence (P04150 whole entry, looked up): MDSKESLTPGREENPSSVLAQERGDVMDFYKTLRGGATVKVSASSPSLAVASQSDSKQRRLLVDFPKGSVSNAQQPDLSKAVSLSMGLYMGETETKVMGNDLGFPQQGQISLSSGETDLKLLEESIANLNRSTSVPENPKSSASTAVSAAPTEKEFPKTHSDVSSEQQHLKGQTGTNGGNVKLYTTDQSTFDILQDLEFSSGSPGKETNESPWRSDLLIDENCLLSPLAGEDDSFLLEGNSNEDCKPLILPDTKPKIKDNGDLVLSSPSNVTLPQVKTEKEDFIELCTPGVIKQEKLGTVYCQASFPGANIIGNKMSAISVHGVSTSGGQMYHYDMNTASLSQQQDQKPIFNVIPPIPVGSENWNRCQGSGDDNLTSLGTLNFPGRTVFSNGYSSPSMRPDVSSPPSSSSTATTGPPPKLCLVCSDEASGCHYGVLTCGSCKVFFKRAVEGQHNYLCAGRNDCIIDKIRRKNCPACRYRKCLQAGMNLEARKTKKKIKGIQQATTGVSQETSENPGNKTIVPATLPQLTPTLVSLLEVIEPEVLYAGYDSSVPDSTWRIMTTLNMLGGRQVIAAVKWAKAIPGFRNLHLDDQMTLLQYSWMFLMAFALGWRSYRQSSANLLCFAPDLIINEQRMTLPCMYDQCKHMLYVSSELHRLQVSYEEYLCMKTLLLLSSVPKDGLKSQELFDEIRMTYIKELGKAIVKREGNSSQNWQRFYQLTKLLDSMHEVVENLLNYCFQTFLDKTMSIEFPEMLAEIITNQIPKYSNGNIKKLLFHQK
Outline: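 Agonist-mode qHTS in HeLa cells stably expressing a glucocorticoid-response-element beta-lactamase reporter. Fluorescence intensity read with FRET substrate (2 h, room temperature) after 18 h compound treatment at 37 C.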

[8] = molecular target: Glucocorticoid receptor (Homo sapiens) (UniProt P04150); assay: qHTS assay to identify small molecule antagonists of the glucocorticoid receptor (GR) signaling pathway (AID 720692; active means well fitted inhibition curve with a large enough effect in the signal ratio in the repeat runs, not every such curve was filed as active; the % refers to the signal ratio)
Outline: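 Inhibition of dexamethasone-driven (5 nM final) beta-lactamase expression was measured in GRE-reporter HeLa cells over 18 h at 37C. Fluorescence was read after 2 h with the B/G FRET substrate at room temperature.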

[9] = qHTS assay to identify small molecule antagonists of the glucocorticoid receptor (GR) signaling pathway - cell viability counter screen (AID 720693); further: nearly all actives have a fitted effect of over 55% in size
[10] = qHTS assay for identifying genotoxic compounds that show differential cytotoxicity against isogenic chicken DT40 cell lines with known DNA damage response pathways - wild type cell line (AID 743012); further: nearly all actives have a fitted effect of over 60% in size
Outline: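 Viability by ATP luminescence (CellTiter-Glo, 30 min RT) after 40 h compound treatment at 37 C/5% CO2, using 300 parental DNA repair-proficient DT40 cells per well.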

[11] = qHTS assay for identifying genotoxic compounds that show differential cytotoxicity against isogenic chicken DT40 cell lines with known DNA damage response pathways - Rev3 mutant cell line (AID 743014); further: nearly all actives have a fitted effect of over 55% in size
[12] = qHTS assay for identifying genotoxic compounds that show differential cytotoxicity against isogenic chicken DT40 cell lines with known DNA damage response pathways - Rad54/Ku70 mutant cell line (AID 743015); further: nearly all actives have a fitted effect of over 60% in size
[13] = qHTS assay to identify small molecule antagonists of the androgen receptor (AR) signaling pathway - cell viability counter screen (AID 743033; further: nearly all actives have a fitted effect of over 45% in size)
[14] = qHTS assay to identify small molecule antagonists of the androgen receptor (AR) signaling pathway using the MDA cell line - cell viability counter screen (AID 743041; further: nearly all actives have a fitted effect of over 45% in size)
Outline: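 Using the breast carcinoma line MDA-kb2 AR-luc, test chemicals were co-incubated with R1881 for 16 h; CellTiter-Fluor reagent, added at 15.5 h, provided a fluorescence measure of live cells.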

[15] = qHTS assay to identify small molecule antagonists of the thyroid receptor (TR) signaling pathway - cell viability counter screen (AID 743064); further: nearly all actives have a fitted effect of over 50% in size
Outline: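 In-well cytotoxicity read by CellTiter-Fluor (30 min, 37 C) following 23.5 h exposure of GH3 cells bearing a TRE-luciferase sensor. Compounds were added alongside 1 nM (final) T3 to drive TR transactivation.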

[16] = qHTS assay to test for compound auto fluorescence at 460 nm (blue) in HepG2 cells (AID 720687)
Outline: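 Blue-channel autofluorescence (Ex/Em 405/460 nm, triamterene-equivalent) was measured after 1 hr compound exposure at 37 C, 5% CO2. Cells were HepG2, plated overnight at 37 C in MEM plus 10% FBS.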

[17] = qHTS assay to test for compound auto fluorescence at 535 nm (green) in HEK293 cell free culture (AID 720682)
Outline: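 Compounds were pin-transferred into cell-free DMEM with 10% FBS, and green fluorescence was read at excitation 485 nm and emission 535 nm. Intensities were expressed as fluorescein-equivalent values.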

Measured: Potency

O=C1CN=C(c2ccccc2)c2cc([N+](=O)[O-])ccc2N1
not listed: [16] | [17]
inactive: all other assays above

CCOc1nc(C(Cl)(Cl)Cl)ns1
not listed: [7] | [8] | [10] | [17]
inactive: all other assays above

O=[N+]([O-])c1cccc2cccnc12
not listed: [10] | [11] | [12] | [17]
inactive: all other assays above

N#CC(O)c1ccccc1 (centres undefined)
not listed: [1] | [15]
inactive: all other assays above

NC(=S)C(N)=S
not listed: [7] | [8] | [15] | [16] | [17]
inactive: all other assays above

O=P(O)(Oc1ccccc1)Oc1ccccc1
not listed: [17]
inactive: all other assays above

Cc1nnc2n1-c1sc(CCC(=O)N3CCOCC3)cc1C(c1ccccc1Cl)=NC2
not listed: [15] | [16] | [17]
inactive: all other assays above

CNC(=O)Oc1cccc(C(C)C)c1
not listed: [1]
inactive: all other assays above

C=C(C)CN(CC)c1c([N+](=O)[O-])cc(C(F)(F)F)cc1[N+](=O)[O-]
not listed: [1] | [15]
inactive: all other assays above
